Calls of active or inactive are those of the source. Unless noted, no rule for the calls is given here.
Experiments:
[1] = HepG2 liver cancer cell viability effects, profiling panel, resazurin fluorescence, 24 h, PK04 Diversity Set (AID 1172); conditions: higher = more signal
[2] = basal S. cerevisiae growth modulation, no modifier, primary screen, OD600, strain BY4716, 24 h, basal condition (AID 1173); conditions: OD600, 24 h, higher = more signal, called active from +8 up or from −8 down
[3] = MM1S myeloma cell viability, profiling panel, resazurin fluorescence, basal, 24 h, PK04 Diversity Set (AID 1174); conditions: higher = more signal, called active from +8 up or from −8 down;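 also: MM1S multiple myeloma cell line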
[4] = molecular target: Dihydroorotate dehydrogenase (quinone), mitochondrial (Plasmodium falciparum (isolate 3D7)) (UniProt Q08210); assay: PfDHODH enzyme inhibitors, primary screen, biochemical, C-terminal His tag, absorbance 600 nm (AID 1175); conditions: DCIP absorbance 600 nm, higher = more signal, called active from +8 up or from −8 down;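 also: recombinant parasite enzyme with a five histidine tag at its C terminus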
[5] = P. aeruginosa biofilm formation inhibitors, primary screen, strain PAO1, LB-PBS medium, absorbance 600 nm (AID 1176); conditions: P. aeruginosa PAO1 growth/biofilm, A600, 12 h; higher = more signal
[6] = S. cerevisiae RM11-1a growth modifiers, primary screen, strain RM11-1a, OD600, basal, 24 h (AID 1177); conditions: OD600, 24 h, higher = more signal, called active from +8 up or from −8 down;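 also: cultures grown under basal conditions with no added stressor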
[7] = E. coli acrAB mutant growth effects, primary screen, E. coli filamentation inducers, strain DRC39, OD650, 24 h (AID 1178); conditions: higher = more signal, called active from +8 up or from −8 down;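 also: growth measured as culture turbidity by optical density at 650 nm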
[8] = E. coli acrAB mutant growth effects, primary screen, E. coli filamentation inducers, strain DRC39, OD650, 48 h (AID 1179);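 also: screen aims at cell division blockers that make cells filament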; conditions: E. coli DRC39 delta-acrAB growth, higher = more signal, called active from +8 up or from −8 down
[9] = RPMI8226 myeloma cell viability, profiling panel, resazurin fluorescence, basal, 24 h, PK04 Diversity Set (AID 1180); conditions: higher = more signal;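 also: RPMI8826 multiple myeloma cell line at 5000 cells per well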
[10] = molecular target: E3 ubiquitin-protein ligase XIAP (Homo sapiens) (UniProt P98170); assay: XIAP binders, primary screen, biophysical, small-molecule microarray, fluorescence 635 nm (AID 1181); conditions: small-molecule microarray binding, higher = more signal;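 also: score merges 667 nm emission and signal to noise over triplicate slides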
[11] = test system: XIP peptide (Xip251-270) binding; assay: small-molecule binders of XIP peptide, primary screen, biochemical, small-molecule microarray, fluorescence 635/667 nm, 0.1 µg/mL protein (AID 1182); conditions: fluorescent protein binding, 635 nm, higher = more signal, called active from +8 up or from −8 down
XIP peptide (Xip251-270) = assay: small-molecule binders of XIP peptide, primary screen, biochemical, small-molecule microarray, fluorescence 635/667 nm, 0.5 µg/mL protein (AID 1183); conditions: small-molecule microarray binding, fluorescence 635 nm; higher = more signal
[12] = Plasmodium falciparum growth inhibition, primary screen, strain 3D7, DAPI fluorescence, 100 nL (AID 1184);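 also: parasites grown inside human red blood cells in medium with human serum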; conditions: P. falciparum 3D7 growth, 3 d, higher = more signal
[13] = molecular target: Homeobox protein Hox-A13 (Mus musculus) (UniProt Q62424); assay: inhibitors of HoxA13-DNA binding, primary screen, biochemical, fluorescence polarization, labeled oligonucleotide (AID 1185); conditions: 15 min, higher = more signal, called active from +8 up or from −8 down
[14] = inhibitors of hydroxyurea-induced Chk1 phosphorylation, primary screen, imaging, HeLa, phospho-Chk1 antibody, percent positive cells (AID 1186); conditions: hydroxyurea-induced phospho-Chk1 immunofluorescence imaging, higher = more signal
[15] = inhibitors of hydroxyurea-induced Chk1 phosphorylation, primary screen, imaging, HeLa, phospho-Chk1 nuclear intensity (AID 1187); conditions: hydroxyurea-induced phospho-Chk1 immunofluorescence imaging, higher = more signal

Sequence of Homeobox protein Hox-A13 (Mus musculus) (Q62424 whole entry, looked up): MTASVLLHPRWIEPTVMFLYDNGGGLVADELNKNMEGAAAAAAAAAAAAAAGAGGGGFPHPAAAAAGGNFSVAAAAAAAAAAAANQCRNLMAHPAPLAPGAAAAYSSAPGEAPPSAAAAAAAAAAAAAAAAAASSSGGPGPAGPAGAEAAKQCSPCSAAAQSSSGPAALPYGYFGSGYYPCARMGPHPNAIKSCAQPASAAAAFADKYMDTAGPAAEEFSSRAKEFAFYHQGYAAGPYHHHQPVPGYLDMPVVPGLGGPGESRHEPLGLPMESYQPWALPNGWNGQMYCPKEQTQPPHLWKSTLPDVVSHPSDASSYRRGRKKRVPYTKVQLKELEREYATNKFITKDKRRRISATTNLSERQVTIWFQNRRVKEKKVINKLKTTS
Sequence of E3 ubiquitin-protein ligase XIAP (Homo sapiens) (P98170 whole entry, looked up): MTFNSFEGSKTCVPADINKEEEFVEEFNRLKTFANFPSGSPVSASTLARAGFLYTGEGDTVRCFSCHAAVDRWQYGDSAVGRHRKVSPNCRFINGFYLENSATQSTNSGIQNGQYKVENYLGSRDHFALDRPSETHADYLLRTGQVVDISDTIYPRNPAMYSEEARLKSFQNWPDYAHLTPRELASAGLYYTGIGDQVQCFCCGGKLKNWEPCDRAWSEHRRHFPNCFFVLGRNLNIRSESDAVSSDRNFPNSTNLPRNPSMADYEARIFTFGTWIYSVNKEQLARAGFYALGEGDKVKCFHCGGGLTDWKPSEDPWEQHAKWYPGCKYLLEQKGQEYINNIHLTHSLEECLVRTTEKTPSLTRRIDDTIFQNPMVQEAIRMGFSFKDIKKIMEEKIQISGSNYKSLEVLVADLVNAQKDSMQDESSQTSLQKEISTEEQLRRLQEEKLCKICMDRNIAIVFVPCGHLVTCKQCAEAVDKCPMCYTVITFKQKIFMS
Sequence of Dihydroorotate dehydrogenase (quinone), mitochondrial (Plasmodium falciparum (isolate 3D7)) (Q08210 whole entry, looked up): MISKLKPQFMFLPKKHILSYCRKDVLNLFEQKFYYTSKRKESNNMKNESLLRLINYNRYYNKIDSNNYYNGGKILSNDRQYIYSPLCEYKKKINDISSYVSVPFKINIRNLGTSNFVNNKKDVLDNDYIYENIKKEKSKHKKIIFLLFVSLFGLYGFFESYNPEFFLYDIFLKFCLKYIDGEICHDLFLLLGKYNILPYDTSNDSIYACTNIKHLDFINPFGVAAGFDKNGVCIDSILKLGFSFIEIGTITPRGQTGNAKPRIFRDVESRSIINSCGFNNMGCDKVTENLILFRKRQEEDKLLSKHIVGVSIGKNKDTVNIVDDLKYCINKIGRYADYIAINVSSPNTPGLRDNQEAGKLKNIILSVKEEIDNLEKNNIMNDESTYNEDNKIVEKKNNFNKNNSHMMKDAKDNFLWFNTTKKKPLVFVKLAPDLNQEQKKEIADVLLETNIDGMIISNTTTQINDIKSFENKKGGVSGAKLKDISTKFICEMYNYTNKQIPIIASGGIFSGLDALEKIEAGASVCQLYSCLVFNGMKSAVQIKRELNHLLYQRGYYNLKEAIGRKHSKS

Structure (SMILES)	z-score [1]	z-score [2]	z-score [3]	composite z-score [4]	z-score [5]	z-score [6]	z-score [7]	z-score [8]	z-score [9]	composite z-score [10]	composite z-score [11]	composite z-score (XIP peptide (Xip251-270))	z-score [12]	z-score [13]	z-score [14]	z-score [15]
C=CCOC(=O)[C@H]1[C@@H]2C(=O)O[C@@H](c3ccccc3)[C@@H](c3ccccc3)N2[C@@H](c2ccc(OCCOC(=O)[C@H]3C[C@H]4C(=O)N[C@@H](CCCCN(C)C)C(=O)N4[C@H]3c3cccc(OCCO)c3)cc2)[C@]12C(=O)Nc1ccc(I)cc12	-0.0574	0.626 (inactive)	-0.865 (inactive)	1.71 (inactive)	0.808 (inactive)	1.75 (inactive)	-0.548 (inactive)	-1.02 (inactive)	-0.316	0.194	0.718 (inactive)	0.634	-0.355	5.48 (inactive)	-0.187 (inactive)	0.0593 (inactive)
CCCCCCc1nc(-c2ccc(-c3ccc(Cl)c(Cl)c3)o2)c(C)c2c1[Si](C(C)C)(C(C)C)OC2	-0.865	-4.18 (inactive)	-2.84 (inactive)	-2.2 (inactive)	0.668 (inactive)	-0.721 (inactive)	-0.0618 (inactive)	-0.616 (inactive)	-1.42	-0.113	-0.376 (inactive)	0.148	-2.4	-2.13 (inactive)	0.394 (inactive)	0.251 (inactive)
CN1C(=O)C2C=CC(C(O)c3c(F)cccc3Cl)N(NC(=O)OC(C)(C)C)C2C1=O (centres undefined)	-0.417	0.357 (inactive)	-0.414 (inactive)	0.17 (inactive)	0.791 (inactive)	0.0301 (inactive)	-0.775 (inactive)	-0.181 (inactive)	-0.301	0.0951	1.69 (inactive)	0.836	0.436	-1.51 (inactive)	0.0188 (inactive)	0.0545 (inactive)
CC1CC/C=C\[C@H]2OC34C=CCN(c5ccc6ccccc6c5)C(=O)[C@H]3N(CCO)C(=O)[C@@H]4C2C(=O)O1 (some centres undefined)	-0.854	-0.635 (inactive)	-1.03 (inactive)	-0.509 (inactive)	0.826 (inactive)	-0.471 (inactive)	-0.726 (inactive)	-0.867 (inactive)	0.0886	0.0728	0.866 (inactive)	0.492	-0.607	-5.51 (inactive)	-0.209 (inactive)	-0.434 (inactive)
O=C1O[C@@H](c2ccccc2)[C@@H](c2ccccc2)N2[C@@H](c3ccc(OCCO)cc3)[C@]3(C(=O)Nc4ccc(C#CC5=CCCCC5)cc43)[C@@H](C(=O)N3CCCCCCC3)[C@H]12	-0.399	0.593 (inactive)	0.0902 (inactive)	-0.73 (inactive)	1.77 (inactive)	0.911 (inactive)	-1.32 (inactive)	0.0745 (inactive)	0.152	0.642	1.43 (inactive)	0.679	-2.22	-15.4 (active)	0.201 (inactive)	0.474 (inactive)
C=C(CCCC)/C(=C/C[C@H](OC(C)=O)c1ccc(OCCO)cc1)c1cnc2ccccc2c1	0.846	-0.0576 (inactive)	-1.42 (inactive)	-3.75 (inactive)	0.403 (inactive)	-0.476 (inactive)	0.187 (inactive)	0.225 (inactive)	0.228	-0.312	0.578 (inactive)	0.741	-2.93	-4.14 (inactive)	0.212 (inactive)	-0.34 (inactive)
CCN(CC)c1ccc(N2CC=CC34O[C@@H]5/C=C\CCC(C)OC(=O)C5[C@H]3C(=O)N(CCCCCO)[C@@H]4C2=O)cc1 (some centres undefined)	0.18	-0.596 (inactive)	0.603 (inactive)	0.513 (inactive)	-0.469 (inactive)	-0.147 (inactive)	0.95 (inactive)	1.1 (inactive)	0.802	-0.161	-0.474 (inactive)	0.102	-0.0194	-5.39 (inactive)	0.489 (inactive)	0.673 (inactive)
COC(=O)c1c2oc(c1C(=O)OC)C(=O)N[C@@H](C(C)C)Cn1cc(nn1)C1(CCCCC1)NC(=O)N[C@H](CO)CC2	1.61	-1.04 (inactive)	1.31 (inactive)	0.0825 (inactive)	0.985 (inactive)	-0.719 (inactive)	0.925 (inactive)	1.11 (inactive)	1.07	0.098	0.0023 (inactive)	0.0911	0.0538	-0.587 (inactive)	0.193 (inactive)	0.284 (inactive)
COCCCNC(=O)[C@@]1(Cc2ccccc2)N=C(c2ccc(OCCCO)cc2)O[C@H]1c1ccccc1CN=[N+]=[N-]	-0.708	-0.176 (inactive)	-0.78 (inactive)	-0.453 (inactive)	0.95 (inactive)	0.499 (inactive)	0.0347 (inactive)	0.134 (inactive)	-1.22	0.0607	0.596 (inactive)	0.801	-2.62	-3.07 (inactive)	0.0048 (inactive)	-0.194 (inactive)
O=C1O[C@@H](c2ccccc2)[C@@H](c2ccccc2)N2[C@@H](c3ccccc3OCCO)[C@]3(C(=O)Nc4ccc(C#CC5(O)CCCCCC5)cc43)[C@@H](C(=O)N3CCN(c4ncccn4)CC3)[C@H]12	0.0783	1.62 (inactive)	-1.18 (inactive)	0.937 (inactive)	1.94 (inactive)	4.01 (inactive)	-0.418 (inactive)	0.247 (inactive)	-0.737	0.372	-0.0661 (inactive)	0.661	-2.17	-1.01 (inactive)	-0.0019 (inactive)	0.451 (inactive)
COc1ccccc1CN1C(=O)c2ccccc2[C@@H](C(=O)NCc2ccccc2)[C@@H]1c1ccc(CO)cc1	-0.678	0.0688 (inactive)	0.122 (inactive)	0.942 (inactive)	-0.0528 (inactive)	-0.0226 (inactive)	-0.236 (inactive)	-0.36 (inactive)	0.427	-0.193	0.737 (inactive)	0.785	-1.45	-1.22 (inactive)	-0.295 (inactive)	-0.0433 (inactive)
O=C1NC(=O)C2C1C=CC(C(O)C=Cc1ccc([N+](=O)[O-])cc1)N2Nc1ccc(Cl)cc1Cl (centres undefined)	-1.22	-6.66 (inactive)	-1.19 (inactive)	0.139 (inactive)	0.807 (inactive)	0.379 (inactive)	0.178 (inactive)	-1.04 (inactive)	-0.615	-0.197	2.22 (inactive)	0.692	-0.143	-5.55 (inactive)	0.104 (inactive)	-0.171 (inactive)
COc1ccc(C(O)C2C=CC3C(=O)N(C)C(=O)C3N2NC(=O)OC(C)(C)C)c2ccccc12 (centres undefined)	-1.78	-1.15 (inactive)	-0.0317 (inactive)	0.799 (inactive)	0.503 (inactive)	1.06 (inactive)	-0.45 (inactive)	-0.765 (inactive)	-0.993	-0.193	0.661 (inactive)	0.744	-0.526	-4.22 (inactive)	0.667 (inactive)	0.704 (inactive)
COC(=O)[C@@]1(Cc2ccc(F)cc2)[C@H]2c3cc(C(=O)N(C)C)n(Cc4cc(C)n(C)n4)c3C[C@H]2CN1C(=O)c1ccccc1	-0.806	-0.169 (inactive)	-0.943 (inactive)	-0.368 (inactive)	0.495 (inactive)	-0.0352 (inactive)	-0.431 (inactive)	-0.851 (inactive)	-0.856	0.473	0.537 (inactive)	0.801	-0.358	-1.42 (inactive)	0.669 (inactive)	0.333 (inactive)
CC(c1ccccc1)C(O)C1C=CC2C(=O)N(C)C(=O)C2N1NC(=O)OC(C)(C)C (centres undefined)	-0.67	-0.424 (inactive)	-0.267 (inactive)	-0.14 (inactive)	0.903 (inactive)	0.732 (inactive)	-0.182 (inactive)	-0.339 (inactive)	0.15	0.184	2.04 (inactive)	0.63	1.05	-2.6 (inactive)	-0.129 (inactive)	-0.0976 (inactive)
COC(=O)c1c(CC[C@@H](CO)NC(=O)N[C@@H](Cc2ccccc2)Cn2cc(-c3ccccn3)nn2)oc(C(=O)N2CCOCC2)c1C(=O)OC	0.482	-0.239 (inactive)	0.475 (inactive)	0.138 (inactive)	-0.476 (inactive)	1.3 (inactive)	0.506 (inactive)	0.327 (inactive)	0.277	0.23	0.53 (inactive)	0.0134	-0.671	-2.7 (inactive)	0.101 (inactive)	0.0064 (inactive)
CCOC(=O)C[C@H]1[C@H](OC(=O)c2cc3ccccc3oc2=O)[C@@H](NC(=O)CC(C)C)c2cc(OCCCO)ccc2N1C(=O)c1ccccc1	-0.683	-1.9 (inactive)	0.338 (inactive)	-2.94 (inactive)	-1.39 (inactive)	-0.544 (inactive)	1.94 (inactive)	1.08 (inactive)	-0.0988	-0.117	-0.131 (inactive)	0.495	-1.89	-1.53 (inactive)	-0.315 (inactive)	0.0139 (inactive)
CC[C@@H]1C=C(C(=O)O)[C@H](c2cccc3ccccc23)N1S(=O)(=O)c1ccc(C)cc1	-0.359	0.518 (inactive)	-0.653 (inactive)	0.859 (inactive)	0.546 (inactive)	-0.43 (inactive)	-0.624 (inactive)	0.225 (inactive)	-1	-0.359	0.406 (inactive)	0.437	-0.509	-1.85 (inactive)	-1.25 (inactive)	-1.44 (inactive)
CN1C(=O)C2C=CC(C(O)C=Cc3ccc([N+](=O)[O-])cc3)N(Nc3ccccc3)C2C1=O (centres undefined)	-0.891	-4.48 (inactive)	-1.55 (inactive)	-1.01 (inactive)	1.41 (inactive)	-0.709 (inactive)	-0.377 (inactive)	-0.668 (inactive)	-1.45	0.376	0.113 (inactive)	0.612	0.431	-5.37 (inactive)	0.0831 (inactive)	-0.733 (inactive)
